Experiments:
Assay in all cases: log2 ratio of Biotin-Ahx-Ub-VS probe labelling (fragment/DMSO); higher = less target engagement (more negative = stronger competition), active = hit call of the paper (q ≤ 0.05, log2 ratio ≤ -1)
Conditions in all cases: compound concentration: 200 uM; treatment time: 3 h
[1] = biological target: USP34 (UniProt Q70CQ2)
Summary of the method: (§1)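 Labelled DUBs from HEK293T lysate were NeutrAvidin-enriched, digested with LysC and trypsin, and run by diaPASEF LC-MS/MS. Before that, each 495 µg sample in Tris/CHAPS/IGEPAL buffer with protease inhibitors was treated in triplicate with fragment at 200 µM or vehicle for 3 h, then with Biotin-Ahx-Ub-VS at 0.5 µM final for 1 h. Values are average log2 ratios of fragment over vehicle by unpaired t-test, based on global-median-normalised Spectronaut label-free quantities from proteins with ≥2 unique peptides.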

[2] = biological target: T1, USP36 (UniProt Q9P275)
T1 sequence (whole entry): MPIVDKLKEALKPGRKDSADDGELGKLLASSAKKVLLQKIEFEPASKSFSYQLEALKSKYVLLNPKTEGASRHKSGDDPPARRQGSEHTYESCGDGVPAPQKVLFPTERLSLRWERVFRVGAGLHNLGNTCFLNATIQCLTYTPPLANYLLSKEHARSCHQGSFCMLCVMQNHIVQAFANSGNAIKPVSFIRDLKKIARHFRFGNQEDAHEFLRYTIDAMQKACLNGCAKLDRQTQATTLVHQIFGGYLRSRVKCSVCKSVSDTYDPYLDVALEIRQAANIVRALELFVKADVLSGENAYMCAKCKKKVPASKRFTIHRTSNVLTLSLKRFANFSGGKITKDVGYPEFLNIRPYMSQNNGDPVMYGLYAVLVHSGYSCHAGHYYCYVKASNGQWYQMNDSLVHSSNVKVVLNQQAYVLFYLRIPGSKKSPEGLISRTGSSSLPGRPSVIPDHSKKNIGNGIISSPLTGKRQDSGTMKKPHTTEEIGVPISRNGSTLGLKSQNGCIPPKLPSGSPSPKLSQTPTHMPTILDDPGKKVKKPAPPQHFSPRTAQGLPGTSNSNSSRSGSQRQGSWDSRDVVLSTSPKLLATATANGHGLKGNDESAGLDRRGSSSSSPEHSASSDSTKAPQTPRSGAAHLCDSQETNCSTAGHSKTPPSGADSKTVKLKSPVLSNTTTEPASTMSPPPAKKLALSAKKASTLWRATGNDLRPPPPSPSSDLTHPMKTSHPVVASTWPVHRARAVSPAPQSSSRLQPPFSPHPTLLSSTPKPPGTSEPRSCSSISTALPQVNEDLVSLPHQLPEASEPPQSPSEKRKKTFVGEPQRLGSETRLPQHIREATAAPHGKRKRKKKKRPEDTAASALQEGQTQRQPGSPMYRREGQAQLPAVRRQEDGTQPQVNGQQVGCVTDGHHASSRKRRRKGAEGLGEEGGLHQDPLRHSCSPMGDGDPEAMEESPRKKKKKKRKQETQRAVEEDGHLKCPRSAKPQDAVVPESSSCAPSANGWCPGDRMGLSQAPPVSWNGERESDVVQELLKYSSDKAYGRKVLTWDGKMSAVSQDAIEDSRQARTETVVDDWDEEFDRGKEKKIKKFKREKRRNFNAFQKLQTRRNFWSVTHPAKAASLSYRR
Summary of the method: as §1

[3] = biological target: T2, USP38 (UniProt Q8NB14)
T2 sequence (whole entry): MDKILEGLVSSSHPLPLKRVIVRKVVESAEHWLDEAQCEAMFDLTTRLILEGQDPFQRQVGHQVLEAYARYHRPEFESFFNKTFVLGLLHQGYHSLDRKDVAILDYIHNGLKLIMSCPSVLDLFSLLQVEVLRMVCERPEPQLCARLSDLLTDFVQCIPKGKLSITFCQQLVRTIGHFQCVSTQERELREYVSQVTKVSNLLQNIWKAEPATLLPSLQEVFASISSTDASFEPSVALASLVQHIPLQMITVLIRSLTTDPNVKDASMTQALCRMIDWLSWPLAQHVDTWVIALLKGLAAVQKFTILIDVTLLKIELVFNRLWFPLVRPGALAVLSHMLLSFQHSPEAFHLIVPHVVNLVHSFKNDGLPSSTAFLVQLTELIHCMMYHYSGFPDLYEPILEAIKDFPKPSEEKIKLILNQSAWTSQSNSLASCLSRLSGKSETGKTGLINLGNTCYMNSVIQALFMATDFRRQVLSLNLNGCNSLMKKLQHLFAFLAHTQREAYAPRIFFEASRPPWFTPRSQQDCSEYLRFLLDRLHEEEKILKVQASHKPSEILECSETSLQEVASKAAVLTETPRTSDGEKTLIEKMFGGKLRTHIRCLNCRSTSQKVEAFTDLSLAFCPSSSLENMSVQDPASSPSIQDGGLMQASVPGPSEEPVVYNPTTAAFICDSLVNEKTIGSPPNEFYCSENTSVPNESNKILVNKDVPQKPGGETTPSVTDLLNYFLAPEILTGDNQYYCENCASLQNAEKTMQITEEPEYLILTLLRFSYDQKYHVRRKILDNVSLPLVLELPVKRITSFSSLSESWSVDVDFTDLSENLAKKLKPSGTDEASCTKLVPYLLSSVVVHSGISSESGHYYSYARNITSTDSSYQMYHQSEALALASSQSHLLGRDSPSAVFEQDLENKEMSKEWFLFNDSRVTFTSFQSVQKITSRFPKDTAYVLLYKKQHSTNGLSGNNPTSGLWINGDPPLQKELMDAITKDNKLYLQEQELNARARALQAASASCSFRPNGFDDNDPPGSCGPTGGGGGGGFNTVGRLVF
Summary of the method: as §1

[4] = biological target: T3, USP39 (UniProt Q53GS9)
T3 sequence (whole entry): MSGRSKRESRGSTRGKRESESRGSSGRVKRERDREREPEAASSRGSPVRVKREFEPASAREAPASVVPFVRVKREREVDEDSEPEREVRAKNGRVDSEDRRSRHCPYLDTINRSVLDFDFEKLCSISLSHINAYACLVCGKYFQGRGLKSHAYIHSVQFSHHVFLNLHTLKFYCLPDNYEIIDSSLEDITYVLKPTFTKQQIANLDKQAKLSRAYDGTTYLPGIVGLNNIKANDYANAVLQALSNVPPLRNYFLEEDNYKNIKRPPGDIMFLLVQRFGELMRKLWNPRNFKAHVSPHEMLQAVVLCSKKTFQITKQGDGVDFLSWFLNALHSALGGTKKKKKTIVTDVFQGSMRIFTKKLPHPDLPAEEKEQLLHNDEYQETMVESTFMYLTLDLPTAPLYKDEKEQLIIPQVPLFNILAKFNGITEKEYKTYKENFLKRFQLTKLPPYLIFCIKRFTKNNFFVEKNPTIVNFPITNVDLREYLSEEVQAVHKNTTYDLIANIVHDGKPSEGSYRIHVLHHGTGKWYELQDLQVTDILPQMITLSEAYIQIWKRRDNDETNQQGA
Summary of the method: as §1

[5] = biological target: T4, USP4 (UniProt Q13107)
T4 sequence (whole entry): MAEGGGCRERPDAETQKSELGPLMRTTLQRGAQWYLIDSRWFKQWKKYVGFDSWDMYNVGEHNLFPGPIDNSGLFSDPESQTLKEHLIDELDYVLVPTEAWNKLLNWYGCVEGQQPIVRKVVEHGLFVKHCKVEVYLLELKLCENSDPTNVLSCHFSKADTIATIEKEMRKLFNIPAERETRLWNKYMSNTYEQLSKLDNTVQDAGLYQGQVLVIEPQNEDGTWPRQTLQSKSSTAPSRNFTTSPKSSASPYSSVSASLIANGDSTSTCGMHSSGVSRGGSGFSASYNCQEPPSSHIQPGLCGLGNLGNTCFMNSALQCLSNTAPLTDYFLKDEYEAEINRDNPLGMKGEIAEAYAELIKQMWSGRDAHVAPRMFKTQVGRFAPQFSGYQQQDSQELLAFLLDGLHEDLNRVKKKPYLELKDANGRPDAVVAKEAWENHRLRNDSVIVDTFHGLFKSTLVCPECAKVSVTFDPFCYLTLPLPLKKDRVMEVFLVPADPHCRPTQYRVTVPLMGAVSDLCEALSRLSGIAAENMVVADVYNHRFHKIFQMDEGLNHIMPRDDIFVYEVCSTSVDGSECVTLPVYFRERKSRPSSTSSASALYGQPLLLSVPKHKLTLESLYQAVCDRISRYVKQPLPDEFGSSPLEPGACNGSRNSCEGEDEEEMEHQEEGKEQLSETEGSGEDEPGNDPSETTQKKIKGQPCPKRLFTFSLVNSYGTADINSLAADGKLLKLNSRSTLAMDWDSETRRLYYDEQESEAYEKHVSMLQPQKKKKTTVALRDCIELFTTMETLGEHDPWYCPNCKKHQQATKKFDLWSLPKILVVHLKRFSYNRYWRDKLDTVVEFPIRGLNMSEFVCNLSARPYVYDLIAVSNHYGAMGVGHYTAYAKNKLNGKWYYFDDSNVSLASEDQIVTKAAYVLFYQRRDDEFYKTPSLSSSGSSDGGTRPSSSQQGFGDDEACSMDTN
Summary of the method: as §1

Measured: log2 ratio of Biotin-Ahx-Ub-VS probe labelling

Sequence of USP34 (Q70CQ2 whole entry, the tested form may be a part): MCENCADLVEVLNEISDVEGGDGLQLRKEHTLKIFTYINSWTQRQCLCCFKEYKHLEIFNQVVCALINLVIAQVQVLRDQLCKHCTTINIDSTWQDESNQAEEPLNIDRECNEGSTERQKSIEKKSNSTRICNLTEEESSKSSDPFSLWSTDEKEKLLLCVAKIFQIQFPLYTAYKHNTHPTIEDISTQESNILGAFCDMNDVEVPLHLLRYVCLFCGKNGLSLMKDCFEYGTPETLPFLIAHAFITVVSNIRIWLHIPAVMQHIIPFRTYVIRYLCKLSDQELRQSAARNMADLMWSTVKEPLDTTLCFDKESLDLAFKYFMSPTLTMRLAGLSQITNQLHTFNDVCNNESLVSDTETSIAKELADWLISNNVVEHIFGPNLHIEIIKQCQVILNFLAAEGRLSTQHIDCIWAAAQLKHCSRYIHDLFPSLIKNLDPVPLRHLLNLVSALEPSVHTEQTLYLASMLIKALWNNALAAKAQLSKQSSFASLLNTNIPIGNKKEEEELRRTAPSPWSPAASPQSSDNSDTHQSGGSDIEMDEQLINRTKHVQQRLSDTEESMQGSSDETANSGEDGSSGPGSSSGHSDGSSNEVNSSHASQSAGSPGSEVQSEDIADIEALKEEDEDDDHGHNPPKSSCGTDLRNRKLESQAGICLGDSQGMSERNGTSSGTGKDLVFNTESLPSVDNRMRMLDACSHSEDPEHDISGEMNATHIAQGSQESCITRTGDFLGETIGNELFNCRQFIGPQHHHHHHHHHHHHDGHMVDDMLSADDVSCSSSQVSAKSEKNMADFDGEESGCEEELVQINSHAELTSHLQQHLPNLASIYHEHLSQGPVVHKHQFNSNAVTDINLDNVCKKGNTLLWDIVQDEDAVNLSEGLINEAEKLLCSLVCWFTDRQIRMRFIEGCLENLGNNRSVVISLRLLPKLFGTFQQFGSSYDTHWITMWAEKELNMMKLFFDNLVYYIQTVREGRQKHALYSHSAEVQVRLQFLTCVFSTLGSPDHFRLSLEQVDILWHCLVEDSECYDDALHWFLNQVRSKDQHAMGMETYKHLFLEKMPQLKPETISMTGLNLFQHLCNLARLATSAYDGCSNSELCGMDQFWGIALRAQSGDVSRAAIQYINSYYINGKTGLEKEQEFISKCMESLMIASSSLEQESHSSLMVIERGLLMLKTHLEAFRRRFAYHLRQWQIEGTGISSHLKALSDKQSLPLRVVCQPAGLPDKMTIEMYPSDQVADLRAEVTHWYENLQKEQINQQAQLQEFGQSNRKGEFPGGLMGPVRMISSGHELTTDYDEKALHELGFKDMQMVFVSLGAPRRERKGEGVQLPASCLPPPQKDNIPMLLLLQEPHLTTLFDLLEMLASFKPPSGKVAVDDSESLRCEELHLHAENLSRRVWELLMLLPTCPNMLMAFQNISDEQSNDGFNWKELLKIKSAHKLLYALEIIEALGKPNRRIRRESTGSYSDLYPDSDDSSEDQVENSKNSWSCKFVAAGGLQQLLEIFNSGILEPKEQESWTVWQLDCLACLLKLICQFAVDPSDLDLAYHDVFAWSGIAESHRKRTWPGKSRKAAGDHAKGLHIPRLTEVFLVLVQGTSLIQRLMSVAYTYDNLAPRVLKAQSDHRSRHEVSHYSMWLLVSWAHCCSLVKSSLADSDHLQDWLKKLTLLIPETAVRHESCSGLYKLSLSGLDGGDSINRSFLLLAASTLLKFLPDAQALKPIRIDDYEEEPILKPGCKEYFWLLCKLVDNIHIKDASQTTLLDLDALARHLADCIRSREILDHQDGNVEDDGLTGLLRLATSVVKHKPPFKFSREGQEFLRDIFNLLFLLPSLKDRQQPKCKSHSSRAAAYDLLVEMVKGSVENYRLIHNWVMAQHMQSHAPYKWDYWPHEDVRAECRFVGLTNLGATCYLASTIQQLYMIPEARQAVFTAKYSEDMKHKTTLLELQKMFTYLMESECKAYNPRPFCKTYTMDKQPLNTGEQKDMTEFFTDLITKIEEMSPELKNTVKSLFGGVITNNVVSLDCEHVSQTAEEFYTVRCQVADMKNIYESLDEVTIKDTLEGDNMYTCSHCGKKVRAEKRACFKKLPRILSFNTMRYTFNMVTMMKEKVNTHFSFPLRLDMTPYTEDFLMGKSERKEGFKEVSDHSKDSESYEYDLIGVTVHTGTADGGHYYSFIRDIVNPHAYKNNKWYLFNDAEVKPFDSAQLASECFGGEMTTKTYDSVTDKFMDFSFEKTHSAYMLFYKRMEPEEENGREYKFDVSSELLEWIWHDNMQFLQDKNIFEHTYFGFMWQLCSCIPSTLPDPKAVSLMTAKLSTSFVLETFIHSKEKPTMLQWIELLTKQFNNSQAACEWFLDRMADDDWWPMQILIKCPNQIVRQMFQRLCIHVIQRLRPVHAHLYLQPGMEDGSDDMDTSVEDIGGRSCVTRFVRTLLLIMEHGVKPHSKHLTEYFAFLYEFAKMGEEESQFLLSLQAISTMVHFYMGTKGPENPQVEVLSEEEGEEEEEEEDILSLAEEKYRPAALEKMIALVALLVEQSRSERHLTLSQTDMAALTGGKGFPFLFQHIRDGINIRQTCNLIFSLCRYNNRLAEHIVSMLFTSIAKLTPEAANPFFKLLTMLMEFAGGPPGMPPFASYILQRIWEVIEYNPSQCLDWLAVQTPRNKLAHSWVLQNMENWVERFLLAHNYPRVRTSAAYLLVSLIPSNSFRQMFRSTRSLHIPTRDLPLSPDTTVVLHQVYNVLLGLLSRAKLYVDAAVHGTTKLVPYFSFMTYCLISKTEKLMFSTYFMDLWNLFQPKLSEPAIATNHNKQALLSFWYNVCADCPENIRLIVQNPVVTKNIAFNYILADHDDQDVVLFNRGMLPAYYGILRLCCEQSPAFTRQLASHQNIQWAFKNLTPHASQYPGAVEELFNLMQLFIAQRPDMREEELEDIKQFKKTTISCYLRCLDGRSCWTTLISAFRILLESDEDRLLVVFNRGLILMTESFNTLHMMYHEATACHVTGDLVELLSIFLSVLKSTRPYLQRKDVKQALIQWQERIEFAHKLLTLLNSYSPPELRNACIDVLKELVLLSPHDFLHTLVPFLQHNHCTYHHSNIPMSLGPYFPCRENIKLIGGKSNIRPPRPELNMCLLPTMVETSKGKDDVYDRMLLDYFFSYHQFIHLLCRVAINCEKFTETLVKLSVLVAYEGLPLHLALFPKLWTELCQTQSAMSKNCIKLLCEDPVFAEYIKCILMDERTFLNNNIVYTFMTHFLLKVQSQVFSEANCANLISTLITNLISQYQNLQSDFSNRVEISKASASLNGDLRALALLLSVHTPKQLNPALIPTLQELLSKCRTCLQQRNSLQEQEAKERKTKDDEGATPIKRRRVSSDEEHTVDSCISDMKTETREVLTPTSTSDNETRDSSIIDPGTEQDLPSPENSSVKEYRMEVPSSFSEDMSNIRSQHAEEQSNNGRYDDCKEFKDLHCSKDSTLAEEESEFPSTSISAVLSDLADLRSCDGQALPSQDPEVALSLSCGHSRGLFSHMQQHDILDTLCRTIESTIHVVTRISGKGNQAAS

COc1ccccc1C(C)NC(=O)CCl (stereo not given)
inactive: [1] -0.129 | [2] -0.00263 | [3] -0.182 | [4] -0.155 | [5] -0.226

— the supplement of paper PMC11732987, “Enantioselective OTUD7B fragment discovery through chemoproteomics screening and high-throughput optimisation” (Communications Chemistry, 2025)
